Results reported in paper PMC7862700, “An all-to-all approach to the identification of sequence-specific readers for epigenetic DNA modifications on cytosine”.

Experiments:
Assay in all cases: DAPPL (digital affinity profiling via proximity ligation, sequencing); 10 mM Tris-HCl pH 7.5, 50 mM NaCl, 1 mM DTT, 4% glycerol, room temperature, 30 min; GST-TFs on glutathione beads, 16-mer random dsDNA library, 0.1% formaldehyde crosslink after washing; high values mean tight binding
FLI1 = target: T1, FLI1 (Homo sapiens, UniProt Q01543 1-452); conditions: protein: recombinant; tags: N-terminal GST; dsDNA, one strand shown
T1 sequence: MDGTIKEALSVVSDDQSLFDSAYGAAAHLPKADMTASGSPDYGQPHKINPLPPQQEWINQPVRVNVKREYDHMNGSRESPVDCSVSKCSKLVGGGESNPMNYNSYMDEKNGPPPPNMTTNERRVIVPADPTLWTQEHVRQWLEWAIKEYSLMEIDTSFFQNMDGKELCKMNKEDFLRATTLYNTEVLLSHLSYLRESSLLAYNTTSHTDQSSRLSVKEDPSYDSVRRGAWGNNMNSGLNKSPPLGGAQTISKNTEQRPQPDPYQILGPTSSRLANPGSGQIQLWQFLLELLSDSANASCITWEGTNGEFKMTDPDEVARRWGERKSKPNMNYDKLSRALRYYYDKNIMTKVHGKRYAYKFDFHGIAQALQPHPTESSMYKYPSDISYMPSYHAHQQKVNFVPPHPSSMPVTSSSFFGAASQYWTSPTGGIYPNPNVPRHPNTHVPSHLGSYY
Summary of the method: (§1)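 Binding signal is given per hexamer as its read frequency for a factor divided by its frequency in the tag-only sample. GST-fused human transcription factors were expressed in yeast, captured on glutathione beads, barcoded with DNA and pooled with that sample, then incubated with 200 nmole of a 16-mer random double-stranded DNA library in Tris/NaCl/DTT/glycerol buffer for 30 min at room temperature. The pools were then washed, crosslinked, proximity-ligated, amplified by PCR and sequenced on an Illumina NextSeq500.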

ELK1 = target: T2, ELK1 (Homo sapiens, UniProt P19419 1-428); conditions: protein: recombinant; tags: N-terminal GST; dsDNA, one strand shown
T2 sequence: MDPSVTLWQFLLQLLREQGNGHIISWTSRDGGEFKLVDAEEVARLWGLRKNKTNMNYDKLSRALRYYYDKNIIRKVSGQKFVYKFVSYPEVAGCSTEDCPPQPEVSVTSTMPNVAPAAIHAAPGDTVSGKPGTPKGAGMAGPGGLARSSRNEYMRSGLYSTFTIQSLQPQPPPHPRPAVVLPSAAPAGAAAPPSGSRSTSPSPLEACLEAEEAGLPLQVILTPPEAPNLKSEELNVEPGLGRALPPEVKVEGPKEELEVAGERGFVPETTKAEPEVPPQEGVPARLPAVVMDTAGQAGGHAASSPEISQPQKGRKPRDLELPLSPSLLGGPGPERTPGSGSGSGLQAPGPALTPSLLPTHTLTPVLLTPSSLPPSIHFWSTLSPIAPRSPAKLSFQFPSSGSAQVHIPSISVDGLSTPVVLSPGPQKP
Summary of the method: as §1

GABPA = target: T3, GABPA (Homo sapiens, UniProt Q06546 1-454); conditions: protein: recombinant; tags: N-terminal GST; dsDNA, one strand shown
T3 sequence: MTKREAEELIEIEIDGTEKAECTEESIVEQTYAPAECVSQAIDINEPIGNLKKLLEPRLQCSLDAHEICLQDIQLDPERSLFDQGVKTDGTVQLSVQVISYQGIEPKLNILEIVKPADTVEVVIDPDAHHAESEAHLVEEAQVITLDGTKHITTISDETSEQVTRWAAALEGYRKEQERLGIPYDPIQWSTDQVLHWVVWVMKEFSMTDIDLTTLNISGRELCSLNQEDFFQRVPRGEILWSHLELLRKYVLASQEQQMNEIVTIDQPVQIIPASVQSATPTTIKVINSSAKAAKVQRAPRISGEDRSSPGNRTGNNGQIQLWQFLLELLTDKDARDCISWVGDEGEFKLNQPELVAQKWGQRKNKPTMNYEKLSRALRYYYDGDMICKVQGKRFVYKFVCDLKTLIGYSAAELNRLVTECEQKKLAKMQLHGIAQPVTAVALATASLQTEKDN
Summary of the method: as §1

ERG = target: T4, ERG (Homo sapiens, UniProt P11308 1-479); conditions: protein: recombinant; tags: N-terminal GST; dsDNA, one strand shown
T4 sequence: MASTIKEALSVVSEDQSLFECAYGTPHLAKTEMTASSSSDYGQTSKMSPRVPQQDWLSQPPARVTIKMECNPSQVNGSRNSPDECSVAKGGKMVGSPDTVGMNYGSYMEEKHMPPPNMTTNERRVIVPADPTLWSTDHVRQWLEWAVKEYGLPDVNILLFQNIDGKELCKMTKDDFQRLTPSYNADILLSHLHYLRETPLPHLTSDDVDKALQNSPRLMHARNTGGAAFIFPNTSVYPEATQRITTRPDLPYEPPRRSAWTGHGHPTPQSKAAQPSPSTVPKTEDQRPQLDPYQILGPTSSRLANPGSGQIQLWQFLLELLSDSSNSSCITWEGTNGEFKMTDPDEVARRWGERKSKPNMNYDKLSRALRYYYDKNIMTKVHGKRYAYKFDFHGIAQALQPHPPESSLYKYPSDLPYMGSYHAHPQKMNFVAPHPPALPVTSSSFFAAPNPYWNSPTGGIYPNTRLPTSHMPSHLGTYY
Summary of the method: as §1

ELF1 = ELF1 (Homo sapiens, UniProt P32519 1-619); conditions: protein: recombinant; tags: N-terminal GST; dsDNA, one strand shown
Summary of the method: as §1

EHF = target: T5, EHF (Homo sapiens, UniProt Q9NZC4 1-300); conditions: protein: recombinant; tags: N-terminal GST; dsDNA, one strand shown
T5 sequence: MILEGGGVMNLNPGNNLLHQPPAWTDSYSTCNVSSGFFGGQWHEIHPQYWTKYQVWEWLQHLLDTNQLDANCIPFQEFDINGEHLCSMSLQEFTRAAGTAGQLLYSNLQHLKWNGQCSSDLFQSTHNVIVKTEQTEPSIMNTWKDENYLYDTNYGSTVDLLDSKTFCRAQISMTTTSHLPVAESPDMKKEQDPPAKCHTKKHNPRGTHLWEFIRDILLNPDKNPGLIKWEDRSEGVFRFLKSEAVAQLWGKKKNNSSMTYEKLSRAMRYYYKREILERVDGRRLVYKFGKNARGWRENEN
Summary of the method: as §1

SPI1 = SPI1 (Homo sapiens, UniProt P17947 1-270); conditions: protein: recombinant; tags: N-terminal GST; dsDNA, one strand shown
Summary of the method: as §1

SPIB = SPIB (Homo sapiens, UniProt Q01892 1-262); conditions: protein: recombinant; tags: N-terminal GST; dsDNA, one strand shown
Summary of the method: as §1

ELK3 = target: T6, ELK3 (Homo sapiens, UniProt P41970 1-407); conditions: protein: recombinant; tags: N-terminal GST; dsDNA, one strand shown
T6 sequence: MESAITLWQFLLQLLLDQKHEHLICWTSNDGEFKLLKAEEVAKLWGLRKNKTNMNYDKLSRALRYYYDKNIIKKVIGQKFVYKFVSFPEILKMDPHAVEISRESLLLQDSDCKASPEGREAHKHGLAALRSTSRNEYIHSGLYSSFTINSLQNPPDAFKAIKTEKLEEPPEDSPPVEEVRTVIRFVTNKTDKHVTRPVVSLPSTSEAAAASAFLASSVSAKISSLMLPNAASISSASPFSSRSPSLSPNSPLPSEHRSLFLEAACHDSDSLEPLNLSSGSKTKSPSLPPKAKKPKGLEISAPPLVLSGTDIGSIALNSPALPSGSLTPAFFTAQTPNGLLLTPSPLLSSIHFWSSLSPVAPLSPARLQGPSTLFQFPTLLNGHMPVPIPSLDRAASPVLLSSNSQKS
Summary of the method: as §1

FEV = target: T7, FEV (Homo sapiens, UniProt Q99581 1-238); conditions: protein: recombinant; tags: N-terminal GST; dsDNA, one strand shown
T7 sequence: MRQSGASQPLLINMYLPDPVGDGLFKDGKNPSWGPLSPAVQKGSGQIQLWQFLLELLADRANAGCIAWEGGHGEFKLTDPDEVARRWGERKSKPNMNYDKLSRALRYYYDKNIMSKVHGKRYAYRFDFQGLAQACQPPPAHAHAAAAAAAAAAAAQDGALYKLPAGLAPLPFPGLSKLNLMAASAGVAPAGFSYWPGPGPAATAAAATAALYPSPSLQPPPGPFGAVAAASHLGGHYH
Summary of the method: as §1

ETV5 = ETV5 (Homo sapiens, UniProt P41161 1-510); conditions: protein: recombinant; tags: N-terminal GST; dsDNA, one strand shown
Summary of the method: as §1

HSF1 = HSF1 (Homo sapiens, UniProt Q00613 1-529); conditions: protein: recombinant; tags: N-terminal GST; chain copies: 3; dsDNA, one strand shown
Summary of the method: as §1

SPIC = target: T8, SPIC (Homo sapiens, UniProt Q8N5J4 1-248); conditions: protein: recombinant; tags: N-terminal GST; dsDNA, one strand shown
T8 sequence: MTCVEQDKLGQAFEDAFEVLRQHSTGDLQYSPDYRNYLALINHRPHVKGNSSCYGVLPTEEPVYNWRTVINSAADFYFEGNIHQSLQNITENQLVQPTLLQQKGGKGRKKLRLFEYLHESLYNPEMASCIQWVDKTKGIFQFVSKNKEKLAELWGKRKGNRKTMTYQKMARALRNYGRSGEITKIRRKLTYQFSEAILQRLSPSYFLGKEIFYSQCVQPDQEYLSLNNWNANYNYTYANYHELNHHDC
Summary of the method: as §1

ELF4 = ELF4 (Homo sapiens, UniProt Q99607 1-663); conditions: protein: recombinant; tags: N-terminal GST; dsDNA, one strand shown
Summary of the method: as §1

ELK4 = target: T9, ELK4 (Homo sapiens, UniProt P28324-2 1-405); conditions: protein: recombinant; tags: N-terminal GST; dsDNA, one strand shown
T9 sequence: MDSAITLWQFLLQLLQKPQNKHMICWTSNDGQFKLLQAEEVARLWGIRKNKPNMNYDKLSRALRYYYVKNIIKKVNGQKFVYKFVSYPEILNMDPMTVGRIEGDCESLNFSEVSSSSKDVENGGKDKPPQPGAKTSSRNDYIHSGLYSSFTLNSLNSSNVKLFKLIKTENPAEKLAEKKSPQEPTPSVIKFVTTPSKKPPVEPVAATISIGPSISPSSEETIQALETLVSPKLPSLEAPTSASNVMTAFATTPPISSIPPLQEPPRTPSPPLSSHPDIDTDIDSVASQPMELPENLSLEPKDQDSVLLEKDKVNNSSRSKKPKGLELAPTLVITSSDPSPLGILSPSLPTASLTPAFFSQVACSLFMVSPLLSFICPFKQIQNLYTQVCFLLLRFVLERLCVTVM
Summary of the method: as §1

ETV2 = target: T10, ETV2 (Homo sapiens, UniProt O00321 1-342); conditions: protein: recombinant; tags: N-terminal GST; dsDNA, one strand shown
T10 sequence: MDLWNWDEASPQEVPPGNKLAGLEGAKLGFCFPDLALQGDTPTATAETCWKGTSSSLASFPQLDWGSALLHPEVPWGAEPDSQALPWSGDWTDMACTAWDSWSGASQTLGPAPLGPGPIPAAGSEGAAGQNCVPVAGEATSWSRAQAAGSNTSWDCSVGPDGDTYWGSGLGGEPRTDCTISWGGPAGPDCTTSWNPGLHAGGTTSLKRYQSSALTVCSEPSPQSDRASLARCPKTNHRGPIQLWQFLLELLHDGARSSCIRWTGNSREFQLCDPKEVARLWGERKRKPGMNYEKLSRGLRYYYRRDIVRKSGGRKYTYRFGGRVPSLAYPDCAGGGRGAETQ
Summary of the method: as §1

ELF3 = target: T11, ELF3 (Homo sapiens, UniProt P78545 1-371); conditions: protein: recombinant; tags: N-terminal GST; dsDNA, one strand shown
T11 sequence: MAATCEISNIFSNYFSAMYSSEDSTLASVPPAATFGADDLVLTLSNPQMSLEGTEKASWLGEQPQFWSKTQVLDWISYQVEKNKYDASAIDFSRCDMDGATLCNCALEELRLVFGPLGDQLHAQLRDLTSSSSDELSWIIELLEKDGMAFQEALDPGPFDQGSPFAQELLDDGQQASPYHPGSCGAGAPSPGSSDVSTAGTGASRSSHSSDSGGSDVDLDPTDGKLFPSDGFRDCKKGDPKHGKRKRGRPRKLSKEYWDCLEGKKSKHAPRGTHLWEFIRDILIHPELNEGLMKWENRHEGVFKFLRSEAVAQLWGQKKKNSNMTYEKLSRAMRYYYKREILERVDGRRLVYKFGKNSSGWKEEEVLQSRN
Summary of the method: as §1

CRX = CRX (Homo sapiens, UniProt O43186 1-299); conditions: protein: recombinant; tags: N-terminal GST; dsDNA, one strand shown
Summary of the method: as §1

ETV1 = ETV1 (Homo sapiens, UniProt P50549 1-477); conditions: protein: recombinant; tags: N-terminal GST; dsDNA, one strand shown
Summary of the method: as §1

Sequence of ETV5 (P41161 whole entry): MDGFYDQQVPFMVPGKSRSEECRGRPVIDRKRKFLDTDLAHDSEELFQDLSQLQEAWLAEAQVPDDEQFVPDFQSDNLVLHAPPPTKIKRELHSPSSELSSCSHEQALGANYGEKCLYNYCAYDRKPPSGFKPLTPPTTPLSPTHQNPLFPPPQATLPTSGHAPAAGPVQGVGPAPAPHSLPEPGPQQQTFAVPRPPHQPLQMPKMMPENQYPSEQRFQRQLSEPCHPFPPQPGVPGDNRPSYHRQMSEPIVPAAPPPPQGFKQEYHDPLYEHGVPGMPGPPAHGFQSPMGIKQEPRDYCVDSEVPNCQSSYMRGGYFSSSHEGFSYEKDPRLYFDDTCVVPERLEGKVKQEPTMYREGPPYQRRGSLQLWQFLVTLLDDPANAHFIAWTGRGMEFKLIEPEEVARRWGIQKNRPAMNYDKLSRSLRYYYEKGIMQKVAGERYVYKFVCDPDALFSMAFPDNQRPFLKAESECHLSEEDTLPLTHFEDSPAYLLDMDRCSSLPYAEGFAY
Sequence of SPIB (Q01892 whole entry): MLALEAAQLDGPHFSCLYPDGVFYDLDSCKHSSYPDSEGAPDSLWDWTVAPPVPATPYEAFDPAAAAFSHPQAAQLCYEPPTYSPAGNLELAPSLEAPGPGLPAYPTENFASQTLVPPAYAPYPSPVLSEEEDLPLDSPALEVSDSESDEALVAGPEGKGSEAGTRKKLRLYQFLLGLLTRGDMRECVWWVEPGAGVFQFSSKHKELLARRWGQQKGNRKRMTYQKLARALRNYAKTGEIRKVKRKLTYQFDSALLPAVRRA
Sequence of ETV1 (P50549 whole entry): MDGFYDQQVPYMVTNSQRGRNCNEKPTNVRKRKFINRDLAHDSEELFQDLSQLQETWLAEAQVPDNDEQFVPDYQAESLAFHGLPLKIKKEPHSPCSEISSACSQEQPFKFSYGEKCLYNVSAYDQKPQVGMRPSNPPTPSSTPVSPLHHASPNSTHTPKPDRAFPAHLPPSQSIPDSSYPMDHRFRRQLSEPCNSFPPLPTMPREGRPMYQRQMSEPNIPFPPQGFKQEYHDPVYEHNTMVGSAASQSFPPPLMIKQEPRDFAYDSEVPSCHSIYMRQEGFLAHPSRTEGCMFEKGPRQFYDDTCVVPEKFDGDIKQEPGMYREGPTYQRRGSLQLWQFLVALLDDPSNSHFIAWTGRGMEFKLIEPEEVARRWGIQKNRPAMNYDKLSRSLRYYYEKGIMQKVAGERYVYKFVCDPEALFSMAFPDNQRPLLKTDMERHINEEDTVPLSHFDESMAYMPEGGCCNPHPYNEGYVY
Sequence of ELF4 (Q99607 whole entry): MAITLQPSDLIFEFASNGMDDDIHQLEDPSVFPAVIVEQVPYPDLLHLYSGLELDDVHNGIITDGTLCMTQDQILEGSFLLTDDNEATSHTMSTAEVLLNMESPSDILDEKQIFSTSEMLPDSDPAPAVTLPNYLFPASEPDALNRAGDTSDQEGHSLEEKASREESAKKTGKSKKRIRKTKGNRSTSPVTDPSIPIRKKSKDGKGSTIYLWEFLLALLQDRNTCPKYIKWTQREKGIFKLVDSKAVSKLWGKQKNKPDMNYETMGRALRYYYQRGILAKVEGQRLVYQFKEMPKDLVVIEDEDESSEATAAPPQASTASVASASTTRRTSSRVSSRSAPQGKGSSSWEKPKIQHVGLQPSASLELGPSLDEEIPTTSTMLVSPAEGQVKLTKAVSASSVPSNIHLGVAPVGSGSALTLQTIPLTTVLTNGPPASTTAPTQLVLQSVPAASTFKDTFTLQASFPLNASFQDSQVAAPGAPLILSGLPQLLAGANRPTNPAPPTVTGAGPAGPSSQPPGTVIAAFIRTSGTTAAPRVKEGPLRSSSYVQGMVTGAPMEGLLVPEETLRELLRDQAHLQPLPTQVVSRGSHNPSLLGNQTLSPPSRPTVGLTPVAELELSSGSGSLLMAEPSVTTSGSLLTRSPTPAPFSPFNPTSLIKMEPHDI
Sequence of ELF1 (P32519 whole entry): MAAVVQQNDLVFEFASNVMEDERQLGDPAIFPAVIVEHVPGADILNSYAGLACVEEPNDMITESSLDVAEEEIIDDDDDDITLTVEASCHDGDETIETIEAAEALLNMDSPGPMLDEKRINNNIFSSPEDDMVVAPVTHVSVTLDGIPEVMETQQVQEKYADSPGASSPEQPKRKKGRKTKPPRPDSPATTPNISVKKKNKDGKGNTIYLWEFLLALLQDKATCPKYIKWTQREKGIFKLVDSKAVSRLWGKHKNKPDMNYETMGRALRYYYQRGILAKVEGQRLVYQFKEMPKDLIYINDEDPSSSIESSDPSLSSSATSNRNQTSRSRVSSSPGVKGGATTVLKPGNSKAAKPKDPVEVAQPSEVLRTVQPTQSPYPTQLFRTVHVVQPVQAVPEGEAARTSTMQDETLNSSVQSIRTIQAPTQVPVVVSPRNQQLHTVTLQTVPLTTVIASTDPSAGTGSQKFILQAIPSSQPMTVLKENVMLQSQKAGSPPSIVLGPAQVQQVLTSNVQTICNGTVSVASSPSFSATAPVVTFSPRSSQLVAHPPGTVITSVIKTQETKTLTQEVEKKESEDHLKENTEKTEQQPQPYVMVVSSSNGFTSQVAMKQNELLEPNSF
Sequence of HSF1 (Q00613 whole entry): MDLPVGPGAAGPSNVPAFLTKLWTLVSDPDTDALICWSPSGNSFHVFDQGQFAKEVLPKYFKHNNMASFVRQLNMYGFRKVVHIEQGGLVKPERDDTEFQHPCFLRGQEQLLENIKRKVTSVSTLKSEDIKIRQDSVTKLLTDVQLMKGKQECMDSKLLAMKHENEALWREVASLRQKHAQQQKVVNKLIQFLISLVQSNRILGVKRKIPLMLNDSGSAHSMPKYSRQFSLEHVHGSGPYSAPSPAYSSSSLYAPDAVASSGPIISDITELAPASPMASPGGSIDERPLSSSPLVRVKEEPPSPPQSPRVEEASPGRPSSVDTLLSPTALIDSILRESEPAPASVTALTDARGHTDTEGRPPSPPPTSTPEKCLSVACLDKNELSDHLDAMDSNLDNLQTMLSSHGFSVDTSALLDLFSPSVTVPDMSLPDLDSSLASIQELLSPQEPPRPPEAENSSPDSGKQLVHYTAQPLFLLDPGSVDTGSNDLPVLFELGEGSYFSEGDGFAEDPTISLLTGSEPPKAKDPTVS
Sequence of CRX (O43186 whole entry): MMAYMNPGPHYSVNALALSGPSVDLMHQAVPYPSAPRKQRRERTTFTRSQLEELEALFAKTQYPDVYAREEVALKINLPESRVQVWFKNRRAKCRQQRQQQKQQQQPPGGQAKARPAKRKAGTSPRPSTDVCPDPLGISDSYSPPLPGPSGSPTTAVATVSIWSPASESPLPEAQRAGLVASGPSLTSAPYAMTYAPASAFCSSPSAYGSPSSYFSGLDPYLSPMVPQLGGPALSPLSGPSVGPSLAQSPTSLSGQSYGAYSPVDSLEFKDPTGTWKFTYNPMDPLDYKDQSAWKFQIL

Q: TAACTA was tested. Which binding signal (FLI1) did it give?
A: 1.36 fold enrichment (6-mer frequency, TF over GST control)

Q: And the binding signal (ELK1)?
A: 1.29 fold enrichment (6-mer frequency, TF over GST control)

Q: And the binding signal (GABPA)?
A: 1.46 fold enrichment (6-mer frequency, TF over GST control)

Q: What about the binding signal (ERG) of the same sequence?
A: 1.42 fold enrichment (6-mer frequency, TF over GST control)

Q: What about the binding signal (ELF1) of the same sequence?
A: 1.32 fold enrichment (6-mer frequency, TF over GST control)

Q: And the binding signal (EHF)?
A: 1.27 fold enrichment (6-mer frequency, TF over GST control)

Q: And the binding signal (SPI1)?
A: 1.3 fold enrichment (6-mer frequency, TF over GST control)

Q: What about the binding signal (SPIB) of the same sequence?
A: 1.35 fold enrichment (6-mer frequency, TF over GST control)

Q: What about the binding signal (ELK3) of the same sequence?
A: 1.32 fold enrichment (6-mer frequency, TF over GST control)

Q: And the binding signal (FEV)?
A: 1.25 fold enrichment (6-mer frequency, TF over GST control)

Q: And the binding signal (ETV5)?
A: 1.29 fold enrichment (6-mer frequency, TF over GST control)

Q: What about the binding signal (HSF1) of the same sequence?
A: 1.51 fold enrichment (6-mer frequency, TF over GST control)

Q: And the binding signal (SPIC)?
A: 1.36 fold enrichment (6-mer frequency, TF over GST control)

Q: What about the binding signal (ELF4) of the same sequence?
A: 1.48 fold enrichment (6-mer frequency, TF over GST control)

Q: What about the binding signal (ELK4) of the same sequence?
A: 1.26 fold enrichment (6-mer frequency, TF over GST control)

Q: What about the binding signal (ETV2) of the same sequence?
A: 1.49 fold enrichment (6-mer frequency, TF over GST control)

Q: And the binding signal (ELF3)?
A: 1.33 fold enrichment (6-mer frequency, TF over GST control)

Q: And the binding signal (CRX)?
A: 1.87 fold enrichment (6-mer frequency, TF over GST control)

Q: And the binding signal (ETV1)?
A: 1.24 fold enrichment (6-mer frequency, TF over GST control)
